Reference: PubChem BioAssay (NCATS)
Results filed as inconclusive are left out. Where a call stands in place of a potency, no number is given. Active and inactive are the calls of the source. Unless noted, calls follow the shape of the dose curve; as a rule, active = well fitted curve in the direction sought with a large enough effect; inconclusive = small, poorly fitted or top-dose-only effect, or another doubt; inactive = no such curve, though single readings can be large; an effect the other way counts as inactive or inconclusive.

How the values were obtained:
[1] = Confirmation and Secondary Assay for Modulators of Hemoglobin Beta Chain Splicing at IVS2 654 locus (AID 910);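 also: HeLa cells stably carrying EGFP split by mutant beta-globin IVS2-654 intron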
How it was run: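 HeLa cells stably expressing EGFP interrupted by β-globin IVS2-654 intron, seeded overnight in Opti-MEM/2% FCS, then treated 2 days at 37 °C. Restored splicing read as total peak GFP intensity per well by laser scanning cytometry (488 nm excitation, 500–520 nm emission); 500 nM antisense PNA as control.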

[2] = Confirmation and Secondary Assay for Modulators of Hemoglobin Beta Chain Splicing at IVS2 705 locus (AID 930);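 also: HeLa cells stably expressing the EGFP-705 splicing reporter; GFP fluorescence per well restored by corrected splicing of the IVS2-705 intron in EGFP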
How it was run: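 Fluorescence gain (488 nm laser, 500-520 nm PMT) reflects restored correct splicing of a mutant IVS2-705 intron inside EGFP in stably transfected HeLa cells after 2-day compound treatment.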

[3] = qHTS Assay for Lipid Storage Modulators (AID 1519; calls by dose curve); details: Drosophila S3 cells, BODIPY lipid droplet/cell ratio, laser cytometry, cells loaded with oleic acid
How it was run: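 Cells seeded at 5,000 per well were treated with compounds over a concentration series and loaded with oleic acid (400 uM, as added). Lipid droplet fluorescence (488 nm excitation, 500-530 nm channel) was read by laser-scanning cytometry and normalized to 20 uM Triacsin C.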

Furin (Homo sapiens) = Furin (Homo sapiens) (UniProt P09958); assay: Furin counterscreen qHTS for Zika virus inhibitors (AID 1347149);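 also: purified recombinant full-length human furin enzyme at 5 nM; fluorescence gain from furin cutting a BOC-RVRR-AMC peptide substrate over 15 min; top concentration of the series differs between compounds; nearly all actives have a fitted effect of over 70% in size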
Furin (Homo sapiens), sequence (P09958 whole entry, looked up): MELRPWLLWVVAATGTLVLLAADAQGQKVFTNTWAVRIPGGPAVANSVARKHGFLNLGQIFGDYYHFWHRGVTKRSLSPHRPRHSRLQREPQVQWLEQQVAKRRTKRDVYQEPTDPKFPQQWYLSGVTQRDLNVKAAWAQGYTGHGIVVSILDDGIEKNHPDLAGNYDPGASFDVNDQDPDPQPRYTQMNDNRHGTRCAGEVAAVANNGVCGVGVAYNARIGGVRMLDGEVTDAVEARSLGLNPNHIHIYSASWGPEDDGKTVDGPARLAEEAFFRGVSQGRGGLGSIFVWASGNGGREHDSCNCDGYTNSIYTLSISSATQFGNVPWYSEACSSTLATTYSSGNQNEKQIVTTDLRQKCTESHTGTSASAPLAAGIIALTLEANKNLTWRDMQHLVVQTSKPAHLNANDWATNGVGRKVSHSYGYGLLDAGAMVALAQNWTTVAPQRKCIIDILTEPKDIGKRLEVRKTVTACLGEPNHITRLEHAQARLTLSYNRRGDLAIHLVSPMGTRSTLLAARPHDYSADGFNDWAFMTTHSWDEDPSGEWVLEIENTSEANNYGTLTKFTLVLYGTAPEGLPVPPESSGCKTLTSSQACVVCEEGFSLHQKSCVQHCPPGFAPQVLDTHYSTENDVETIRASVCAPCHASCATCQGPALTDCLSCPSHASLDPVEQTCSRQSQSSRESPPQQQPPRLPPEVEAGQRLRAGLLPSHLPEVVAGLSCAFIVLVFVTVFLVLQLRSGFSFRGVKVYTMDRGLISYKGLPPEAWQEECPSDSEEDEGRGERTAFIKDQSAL
How it was run: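 Fluorogenic cleavage of BOC-RVRR-AMC (2 microM final, Km ~15 µM) was monitored (ex 340, em 450 nm) at 37C after 15 min RT preincubation of 5 nM furin with compounds in HEPES pH 7.0 buffer with CaCl2 and Triton X-100. Percent inhibition was fitted to a 4-parameter Hill curve.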

[4] = Confirmatory screen GU Rhodamine qHTS for Zika virus inhibitors qHTS (AID 1347157); also: potency is read from the fitted curve at half-maximal effect; nearly all actives have a fitted effect of over 70% in size
How it was run: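 Compounds, tested up to 114 microM, were incubated for 15 minutes with 25 nM unlinked NS2B-NS3 protease at pH 8.0. Cleavage of 1.5 microM Rhodamine110 substrate was then followed by fluorescence for 15 minutes.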

[5] = ZIKV-mCherry secondary qHTS for Zika virus inhibitors (AID 1347158); also: top concentration of the series differs between compounds
How it was run: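 After overnight seeding at 37 °C, Vero cells receive compound and then ZIKV-mCherry (MOI 1). Following 48-72 h infection, cells are fixed, counterstained with Hoechst, and imaged; percent infected cells is derived from an mCherry intensity cut-off of 450 RFU.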

[6] = system: Zika virus NS2B-NS3 protease (linked construct); assay: Primary screen NINDS Rhodamine qHTS for Zika virus inhibitors (AID 1347160); also: potency is read from the fitted curve at half-maximal effect; nearly all actives have a fitted effect of over 55% in size
How it was run: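 Purified linked NS2B-NS3 protease (NS2B hydrophilic domain joined to NS3 protease by flexible linker), 25 nM in 10 mM Tris-HCl pH 8.0, 0.01% Tween 20. Compounds titrated, 15 min preincubation at room temperature; 1.5 microM Rhodamine110 substrate, FITC fluorescence change over 15 min.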

[7] = Confirmatory screen NINDS Rhodamine qHTS for Zika virus inhibitors (AID 1347161); also: potency is read from the fitted curve at half-maximal effect; nearly all actives have a fitted effect of over 60% in size
How it was run: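 Aprotinin served as in-plate control. Conditions: 25 nM linked NS2B-NS3, pH 8.0 Tris buffer, titrated compounds, 15 min preincubation and 15 min reaction with 1.5 microM Rhod110 substrate at room temperature.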

[8] = system: Zika virus NS2B-NS3 protease (linked); assay: 384 well plate NINDS AMC confirmatory qHTS for Zika virus inhibitors (AID 1347163); also: potency is read from the fitted curve at half-maximal effect; nearly all actives have a fitted effect of over 50% in size
How it was run: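 Linked protease 5/30/60 nM final; cpds up to 1 mM final, ~15 min preinc. Substrate Ac-VKTGKR-AMC 30 microM final. RT, dark, 25 min; FI ex 355/em 460; normalized to no-enzyme/no-inhibitor ctrls.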

[9] = system: Zika virus NS2B-NS3 protease (linked construct); assay: 384 well plate NINDS Rhodamine confirmatory qHTS for Zika virus inhibitors (AID 1347164);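 also: fluorescence from protease cleavage of Ac-LKRR-rhodamine 110 substrate; potency is read from the fitted curve at half-maximal effect; nearly all actives have a fitted effect of over 65% in size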
How it was run: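 Linked protease at a final 5 nM, 30 nM or 60 nM was preincubated ~15 min with compounds, then given 10 microM Ac-LKRR-Rhodamine 110. Fluorescence (ex 485/em 538 nm) after 25 min in the dark at room temperature.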

[10] = OV-KATE Cancer Cell Toxicity qHTS against the NCATS CANVASS Library (AID 1347345)
How it was run: (§1)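 Bortezomib titration and single-dose wells served as plate controls. Test compounds, 11 points, acted on 1000 cells/well for 72 h at 37 degrees C; CellTiter-Glo luminescence quantified remaining viable cells.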

[11] = HPAF-II Cancer Cell Toxicity qHTS against the NCATS CANVASS Library (AID 1347346); also: nearly all actives have a fitted effect of over 55% in size
How it was run: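 Cytotoxicity in HPAF-II pancreatic cancer cells: 72 h treatment across 11 concentrations, ATP-based CellTiter-Glo luminescence endpoint.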

[12] = Panc-1005 Cancer Cell Toxicity qHTS against the NCATS CANVASS Library (AID 1347349); also: potency is read from the fitted curve at half-maximal effect; nearly all actives have a fitted effect of over 60% in size
How it was run: as §1

[13] = A2780 Cisplatin Sensitive Ovarian Cancer Cell Toxicity qHTS against the NCATS CANVASS Library (AID 1347353); also: nearly all actives have a fitted effect of over 60% in size
How it was run: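 Seventy-two-hour exposure of cisplatin-sensitive A2780 ovarian cells to an 11-concentration qHTS series; cytotoxicity is inferred from loss of ATPLite luminescence. Bortezomib titration served as positive control.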

[14] = UWB1.289-WTBRCA1 Cancer Cell Toxicity qHTS against the NCATS CANVASS Library (AID 1347354)
How it was run: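 qHTS cytotoxicity: compounds tested in 11 concentrations on 1000 seeded cells per well over 72 h; bortezomib served as control; signal from CellTiter-Glo luminescence.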

[15] = HPAF-II 24hr Apoptosis Induction qHTS against the NCATS CANVASS Library (AID 1347356)
How it was run: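 Apoptosis induction in HPAF-II pancreatic cancer cells is measured as caspase-3/7 luminescence after a 24-hour exposure to compounds.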

[16] = HEK293 18hr Apoptosis Induction qHTS against the NCATS CANVASS Library (AID 1347357)
How it was run: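 HEK293 cells (500 per well, DMEM with 10% FBS) were treated with natural products, incubated 18 hours at 37 degrees C, then caspase-3/7 activity was read by Caspase-Glo luminescence after 15 min at room temperature.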

[17] = HEK293 24hr Apoptosis Induction qHTS against the NCATS CANVASS Library (AID 1347359)
How it was run: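 HEK293 cells, 500 per well, exposed to an 11-point compound series for 24 hours at 37 degrees C. Caspase 3/7 activity read by Caspase-Glo luminescence (DEVD substrate) after 15 min at room temperature.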

[18] = HEK293 12hr Apoptosis Induction qHTS against the NCATS CANVASS Library (AID 1347361)
How it was run: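 Read-out: Caspase-Glo 3/7 luminescence (DEVD substrate), 15 min RT. Preceded by 12 h compound exposure of HEK293, 500 cells/well, 11-pt qHTS titration; doxorubicin titration as control.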

With `O=C(OC1Cc2c(O)cc(O)cc2OC1c1cc(O)c(O)c(O)c1)c1cc(O)c(O)c(O)c1` (stereo unspecified) the outcome [1] was “inactive”, the outcome [2] was “inactive” and the activity change, negative = inhibition ([3]; at 57.5 µM (top of the series)) was 7.9% (inactive). The max response ([3]; measured here: cell count channel max response) was 1.63%, the max response ([3]; measured here: lipid channel max response) was 13.6% and the Potency (Furin (Homo sapiens)) was “inactive”. The Potency [4] was 7.94 µM (active), the Potency [5] was “inactive” and the Potency [6] was 1.56 µM (active). For the same molecule, the Potency [7] was 7.94 µM (active), the Potency [8] was 15.8 µM (active) and the Potency [9] was 89.1 µM (active). For the same molecule, the Potency [10] was “inactive”, the Potency [11] was “inactive” and the Potency [12] was 18.8 µM (active). For the same molecule, the Potency [13] was “inactive”, the Potency [14] was “inactive” and the outcome [15] was “inactive”. For the same molecule, the Potency [16] was “inactive”, the Potency [17] was “inactive” and the Potency [18] was “inactive”.
